Compound activity as filed in PubChem.
Most compounds without a hit are left out; they make up all but 1.3% or so of the library.
Tb PYK inh – T. brucei pyruvate kinase inhibition; Q57TT1; AID 624173; Potency, µM (highest dose often 76.8 µM), without a hit: at the highest dose activity, negative = inhibition, actives largely listed as inhibitors; TbPYK enzyme, Kinase-Glo Plus ATP luminescence, 45 min; actives 0.12% (n = 410,000); note: nearly all actives have a fitted effect of over 50% in size
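Assay buffer: 50 mM TEA pH 7.2, 100 mM KCl, 10 mM MgCl2, 0.05% BSA, 0.01% Tween-20. Pyruvate kinase from T. brucei plus substrate met compound, then ADP (130 uM final). Luminescence was read post 45 min RT.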
Vaccinia mCherry – vaccinia inhibition (mCherry reporter). actives 0.63% (n = 310,000). Vaccinia virus mCherry reporter infection, fluorescence. Potency, µM (series often up to 36.5 µM), without a hit: top-dose activity change, negative = inhibition, actives largely listed as inhibitors. AID 720579; calls by dose curve; tested in A549 cells; note: nearly all actives have a fitted effect of over 35% in size
Vaccinia Venus – inhibitors of vaccinia virus (Venus reporter); Vaccinia virus Venus reporter expression, fluorescence; Potency, µM (highest dose often 36.5 µM), without a hit: top-dose activity change, negative = inhibition, hits mostly inhibitors; actives 0.46% (n = 330,000); AID 720580; calls by dose curve; tested in A549 cells; note: nearly all actives have a fitted effect of over 30% in size
AMA1 RON2 block – inhibitors of Plasmodium falciparum AMA1-RON2 interaction; AlphaScreen AMA1-biotinylated RON2 peptide binding; Potency, µM (titrated, usually from 58.2 µM), for the others: at the top dose activity change, negative = inhibition, hits mostly inhibitors; actives 0.2% (n = 360,000); AID 720542;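 note: 0% = vehicle wells and -100% = peptide control; nearly all actives have a fitted effect of over 45% in size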
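AMA1 (3D7) with his tag at 25 nM final met compounds first, then biotinylated RON2 peptide at 25 nM; detection used donor plus acceptor beads, 10 µg/mL apiece, read by AlphaScreen after 30 min at room temperature.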
LmPK inhibitor – blocks Leishmania mexicana pyruvate kinase activity | Potency, µM (highest dose often 57.5 µM), without a hit: top-dose activity change, negative = inhibition, hits mostly inhibitors | AID 1721 | purified LmPK, Kinase-Glo ATP luminescence, 1 h | actives 0.37% (n = 290,000)
Target sequence (Q27686 whole entry, looked up): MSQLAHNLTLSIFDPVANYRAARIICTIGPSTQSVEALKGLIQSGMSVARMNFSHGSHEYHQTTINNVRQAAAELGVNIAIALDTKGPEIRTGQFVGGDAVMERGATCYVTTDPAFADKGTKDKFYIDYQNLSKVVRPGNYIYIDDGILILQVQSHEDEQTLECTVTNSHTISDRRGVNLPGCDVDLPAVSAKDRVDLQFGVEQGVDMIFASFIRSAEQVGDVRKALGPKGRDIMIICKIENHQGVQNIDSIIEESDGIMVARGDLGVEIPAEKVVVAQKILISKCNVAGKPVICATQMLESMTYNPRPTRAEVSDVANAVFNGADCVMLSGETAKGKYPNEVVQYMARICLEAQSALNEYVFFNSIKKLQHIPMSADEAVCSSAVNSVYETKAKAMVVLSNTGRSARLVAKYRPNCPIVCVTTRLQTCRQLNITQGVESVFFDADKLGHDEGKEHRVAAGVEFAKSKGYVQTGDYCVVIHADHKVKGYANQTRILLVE
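Purified LmPK (0.1 nM) with 0.5 mM PEP and 0.1 mM ADP in imidazole buffer pH 7.2 with MgCl2/KCl, 1 h at room temperature. ATP formed was read by luciferase luminescence and normalized to no-enzyme and uninhibited controls.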
RE007 growth inh – less growth of the S. pombe RE007 Vpr strain; S. pombe RE007 Vpr strain, BacTiter-Glo ATP luminescence, 24 h; Potency, µM (doses to about 92.2 µM), for the others: at the top dose activity change, negative = less growth, usual class: inhibitors; actives 0.21% (n = 360,000); AID 651644; active = well fitted falling curve with a large enough effect; inconclusive = small, poorly fitted or top-dose-only effect; inactive = no such curve, though single readings can be large or run the other way; note: nearly all actives have a fitted effect of over 50% in size
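Fission yeast RE007 carrying one integrated HIV-1 vpr copy, seeded at OD 0.01 in PMG+AL medium with 23 nL pinned compound. Grown 24 h at 30 degrees; viability read by BacTiter-Glo luminescence after 5 min.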
* hit, by the source's call; ! = a repeat was not active; [ ] = dose if it differs, or a comment. Unless noted, calls come from the whole dose curve; as a rule, active = well fitted curve in the direction sought with a large enough effect; inconclusive = small, poorly fitted or top-dose-only effect, or another doubt; inactive = no such curve, though single readings can be large; an effect the other way counts as inactive or inconclusive. Unless noted, % is set by controls: 0 for no effect and ±100 for the full control effect; potency is the fitted concentration of half-maximal effect.

How did COc1ccc(-n2c(CNC(=O)c3cccc4ccccc34)nnc2SC)cc1 do in these assays?
Vaccinia mCherry: -2.5%; Vaccinia Venus: -14.8%

What do the screens show for `c1ccc(-c2ccc(C(c3ccccc3)n3ccnc3)cc2)cc1` (centres undefined)?
Tb PYK inh: 8.0%; Vaccinia mCherry: -28.9%; Vaccinia Venus: -13.9%; AMA1 RON2 block: -21.7%; LmPK inhibitor: 10.6%; RE007 growth inh: -7.0%

What do the screens show for `O=C1C=C(c2c(O)ccc3ccccc23)c2ccccc2C1=O`?
Tb PYK inh: -12.0%; Vaccinia mCherry: 10µM*; Vaccinia Venus: 11.2µM*; AMA1 RON2 block: inconclusive; RE007 growth inh: -16.2%

How did Cc1ccc2nc(-c3ccccn3)c(NC3CCCC3)n2c1 do in these assays?
Tb PYK inh: 2.6%; Vaccinia mCherry: 12.6µM*; Vaccinia Venus: -28.2%; AMA1 RON2 block: inconclusive; LmPK inhibitor: -0.9%; RE007 growth inh: inconclusive

How did O=C(CN1Cc2ccccc2OC(c2ccsc2)C1)NCc1ccc2c(c1)OCO2 (centres undefined) do in these assays?
Vaccinia mCherry: -14.2%; Vaccinia Venus: -5.4%

Results for CCC1(C2CCN(C(=O)c3ccc(C)cc3C)CC2)NC(=O)N(CCc2scnc2C)C1=O (centres undefined) ?
Vaccinia mCherry: inactive; Vaccinia Venus: -22.2%

Results for COc1ccc(-c2ccc(C(=O)N3CCc4c(cnc(C)c4CNS(=O)(=O)N(C)C)C3)o2)cc1 ?
Vaccinia mCherry: -15.0%; Vaccinia Venus: -6.9%

How did CCN1CCCC1CNC(=O)c1cnn(-c2nccc(-c3cccs3)n2)c1C1CC1 (centres undefined) do in these assays?
Vaccinia mCherry: -8.6%; Vaccinia Venus: -5.6%

How did Oc1cccc(-c2nc3c4c(ncn3n2)-c2ccccc2CC42CCCC2)c1 do in these assays?
Tb PYK inh: 3.3%; Vaccinia mCherry: 12.6µM*; Vaccinia Venus: 17.8µM*; AMA1 RON2 block: -9.6%; LmPK inhibitor: -8.6%; RE007 growth inh: inconclusive

Results for CCc1cc(-c2n[nH]c(=S)n2Cc2ccccc2)cs1 ?
Tb PYK inh: inconclusive; Vaccinia mCherry: -12.5%; Vaccinia Venus: -23.1%; AMA1 RON2 block: 60.5%; LmPK inhibitor: 10µM*; RE007 growth inh: -23.6%

What do the screens show for `CC(=O)C1=C(C)NC(SCC(=O)c2ccc(F)cc2)=C(C#N)C1CC(C)C` (centres undefined)?
Tb PYK inh: 14.1µM*; Vaccinia mCherry: inactive; Vaccinia Venus: -17.0%; AMA1 RON2 block: -5.1%[2.32 µM]; LmPK inhibitor: 22.9%; RE007 growth inh: -15.4%

Results for CCOc1ccc(CNC(=O)c2cc3oc4ccccc4c3n2C)cc1 ?
Tb PYK inh: 2.6%; Vaccinia mCherry: 10µM*!; Vaccinia Venus: 7.3%; AMA1 RON2 block: 2.5%; LmPK inhibitor: 5.7%; RE007 growth inh: -5.3%

How did CC(C)(S)C(=O)NC(CS)C(=O)O (centres undefined) do in these assays?
Tb PYK inh: -0.1%

Results for CCN(CC)c1ccc2nc3c4ccccc4c(=O)cc-3oc2c1 ?
Tb PYK inh: -11.9%; AMA1 RON2 block: -7.8%; LmPK inhibitor: -2.2%; RE007 growth inh: 0.6%

What do the screens show for `CN1CCN(c2ccc(NC(=O)c3ccc(-c4ccc(Cl)cc4)o3)cc2)CC1`?
Tb PYK inh: -3.1%; Vaccinia mCherry: inconclusive; Vaccinia Venus: 11.2µM*; AMA1 RON2 block: inconclusive; LmPK inhibitor: 5.0%; RE007 growth inh: -5.3%

How did CCC1(C2CCN(C(=O)c3ccc4ccccc4c3)CC2)NC(=O)N(CCc2scnc2C)C1=O (centres undefined) do in these assays?
Vaccinia mCherry: -10.3%; Vaccinia Venus: -3.5%

How did CCn1cc(CN2CCOc3ccc(C(O)C4CCCCC4)cc3C2)c(C)n1 (centres undefined) do in these assays?
Vaccinia mCherry: -9.2%; Vaccinia Venus: -7.2%

How did CCc1ccc(/C=N/NC(=O)c2ccccn2)cc1 do in these assays?
Tb PYK inh: -27.4%; Vaccinia mCherry: inactive; Vaccinia Venus: -26.4%; AMA1 RON2 block: 94.1%; LmPK inhibitor: 12.6µM*; RE007 growth inh: -27.3%

Results for COC(=O)C1CCN(Cc2ccc3c(c2)CN(C(=O)C(C)N2CCOCC2)CCO3)CC1 (centres undefined) ?
Vaccinia mCherry: -13.8%; Vaccinia Venus: -5.4%

How did COc1cc2c(cc1NC(=O)C(Cl)Cl)-c1ccc(NC(=O)C(Cl)Cl)cc1C2 do in these assays?
Tb PYK inh: -8.6%; Vaccinia mCherry: 12.6µM*; Vaccinia Venus: 10µM*; AMA1 RON2 block: -4.3%; RE007 growth inh: -3.2%

What do the screens show for `CCC(C)C1OC2(C=CC1C)CC1CC(C/C=C(\C)C(OC3CC(OC)C(OC4CC(OC)C(NC(C)=O)C(C)O4)C(C)O3)C(C)/C=C/C=C3\COC4C(O)C(C)=CC(C(=O)O1)C34O)O2` (centres undefined) (tested in a mixture with another compound)?
Tb PYK inh: -4.5%

What do the screens show for `Nc1ncnc2c1ccn2[C@@H]1O[C@H](CO)[C@@H](O)[C@H]1O`?
Tb PYK inh: -0.5%; Vaccinia mCherry: 1.41µM*; Vaccinia Venus: 1.78µM*; AMA1 RON2 block: -1.7%; RE007 growth inh: -2.2%

What do the screens show for `CCC1CN(C(=O)N2CCC(C(=O)NCCc3ccc(C)cc3)CC2)c2ccccc2O1` (centres undefined)?
Tb PYK inh: -8.8%; Vaccinia mCherry: 1.9%; Vaccinia Venus: -11.6%

What do the screens show for `CN1N/C(=C\c2ccccc2)N=C2C(=O)N(C)C(=O)N=C21`?
Vaccinia mCherry: 7.94µM*; Vaccinia Venus: 8.91µM*

How did Cn1cnc([N+](=O)[O-])c1Sc1nc(N)nc2c1ncn2C1OC(CO)C(O)C1O (centres undefined) do in these assays?
Tb PYK inh: 0.2%; Vaccinia mCherry: inconclusive; Vaccinia Venus: inconclusive; AMA1 RON2 block: 10.4%; RE007 growth inh: -8.0%

Results for CN(Cc1cc(Cl)cc(Cl)c1)CC(C(=O)c1ccccc1)c1ccccc1 (centres undefined) ?
Tb PYK inh: 3.4%; Vaccinia mCherry: -18.3%; Vaccinia Venus: -17.6%; AMA1 RON2 block: -8.9%; RE007 growth inh: 11.9%

What do the screens show for `CN(CCCC[C@H](CNCc1ccc(-c2ccccc2)cc1)N1C[C@H](c2ccccc2)N(CCc2ccc(Cl)c(Cl)c2)C(=O)C1=O)Cc1ccc(-c2ccccc2)cc1`?
LmPK inhibitor: 4.8%

How did c1cnc2cc3c(cc2n1)[C@@H]1CNC[C@@H]3C1 do in these assays?
Tb PYK inh: -3.4%

What do the screens show for `CCN1CCN(C(=O)c2cnn(-c3ncc4c(n3)-c3ccccc3CCC4)c2COC)CC1`?
Vaccinia mCherry: -1.2%; Vaccinia Venus: -18.5%

How did CNC[C@H](Cc1ccccc1)NC[C@@H](Cc1cccc2ccccc12)NCCc1ccc(C)cc1 do in these assays?
Tb PYK inh: 4.2%; Vaccinia mCherry: inconclusive; Vaccinia Venus: 14.1µM*; AMA1 RON2 block: 55.2%; LmPK inhibitor: 2.8%; RE007 growth inh: 1.9%
